Reference: ChEMBL document CHEMBL3433997, “St. Jude Leishmania screening dataset” (2016)

What was measured:
Assay type in all cases: functional
[1] = target: Solute carrier family 2, facilitated glucose transporter member 1 (Homo sapiens) (UniProt P11166); assay: ST_JUDE_LEISH: Cytotoxicity at 2uM final concentration against transgenic Leishmania Mexicana promastigotes LmGLUT1 that are glucose transport deficient and complemented with the human glucose transporter GLUT1. Activity is measured by DNA content using SYBR green in vitro
Solute carrier family 2, facilitated glucose transporter member 1 (Homo sapiens), sequence (P11166 whole entry): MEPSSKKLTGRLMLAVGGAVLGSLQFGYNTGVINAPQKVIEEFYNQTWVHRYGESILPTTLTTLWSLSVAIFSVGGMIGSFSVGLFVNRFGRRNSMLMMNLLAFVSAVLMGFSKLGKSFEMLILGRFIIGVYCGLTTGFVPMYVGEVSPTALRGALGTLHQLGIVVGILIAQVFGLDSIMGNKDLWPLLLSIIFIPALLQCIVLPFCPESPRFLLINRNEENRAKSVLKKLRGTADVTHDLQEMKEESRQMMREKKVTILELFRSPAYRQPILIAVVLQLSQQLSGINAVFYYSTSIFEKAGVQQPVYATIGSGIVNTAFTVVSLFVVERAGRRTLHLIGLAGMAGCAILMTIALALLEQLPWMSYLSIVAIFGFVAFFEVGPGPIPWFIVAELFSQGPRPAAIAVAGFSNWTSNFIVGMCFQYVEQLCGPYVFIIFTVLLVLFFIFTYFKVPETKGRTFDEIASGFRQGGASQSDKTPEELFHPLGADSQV

[2] = target: Hexose transporter 1 (Plasmodium falciparum) (UniProt O97467); assay: ST_JUDE_LEISH: Cytotoxicity at 2uM final concentration against transgenic Leishmania Mexicana promastigotes LmPfHT that are glucose transport deficient and complemented with the Plasmodium falciparum hexose transporter. Activity is measured by DNA content using SYBR green in vitro
[3] = target: Glucose transporter (Leishmania mexicana) (UniProt O61059); assay: ST_JUDE_LEISH: Cytotoxicity at 2uM final concentration against transgenic Leishmania Mexicana promastigotes LmGT2 that are glucose transport deficient and complemented with the L. Mexicana glucose transporter 2. Activity is measured by DNA content using SYBR green in vitro

Row | Compound | inhibition [1] | inhibition [2] | inhibition [3]
1 | Cc1noc(C)c1-c1cccc(CNCc2cccc(-c3ccc(-c4nc5ccccc5[nH]4)cc3)c2)c1 | 0.58% | -1.28% | -1.53%
2 | c1ccc(Oc2ccc(Nc3ccnc4cc(-c5cccc(CN6CCOCC6)c5)ccc34)cc2)cc1 | -0.77% | 0.67% | 1.46%
3 | O=C(Nc1cccc(CN2CCCN(Cc3ccsc3)CC2)c1)c1ccc(-c2ccccc2)cc1 | 2.55% | 3.01% | 1.6%
4 | CNC(=O)C1Cc2c([nH]c3cc(Br)ccc23)C2(CCN(CCc3ccccc3)CC2)N1 (configuration not stated) | 2.01% | 0.63% | 1.83%
